Records with an inconclusive call do not appear. The source made the active and inactive calls. How the source made its calls: active means hit-call score of the fitted dose curve at least 0.9, where 1 is the maximum; inconclusive means response in the unintended direction; inactive means score below 0.9.
Read-out: organic anion transporter (SLCO1B1), SLCO1B1 (gene 10599)
Assay: CLD_SLCO1B1_24hr: CellzDirect (CLD) Gene Expression Assay for organic anion transporter (SLCO1B1) at 24 hours (AID 2283690)
Method: CLD_24hr is a cell-based, multiplexed-readout assay that uses hepatocyte, a human liver primary cell, with measurements taken at 24 hours after chemical dosing in a 96-well plate.CLD_SLCO1B1_24hr is one of 16 assay component(s) measured or calculated from the CLD_24hr assay. It is designed to make measurements of mRNA induction, a form of inducible reporter, as detected with chemiluminescence signals by Quantitative Nuclease Protection Assay (qNPA) technology.Data from the assay component CLD_SLCO1B1_24hr was analyzed at the endpoint, CLD_SLCO1B1_24hr, in the positive analysis fitting direction relative to DMSO as the negative control and baseline of activity. Using a type of inducible reporter, gain-of-signal activity can be used to understand changes in the reporter gene as they relate to the gene SLCO1B1. Furthermore, this assay endpoint can be referred to as a primary readout. To generalize the intended target to other relatable targets, this assay endpoint is annotated to the transporter intended target family, where subfamily is organic anion transporter.
Human hepatocyte cultures were treated daily for two consecutive days with fresh dosing solutions containing appropriate concentrations of the 320 ToxCast chemicals (chemical identities were blinded to CellzDirect and other ToxCast collaborators), vehicle control (0.2% DMSO), and positive control inducers as summarized in Table 1. Due to the large number of treatment groups and chemicals examined, the ToxCast chemicals were divided into two groups (spanning two independent cultures of hepatocytes from separate donor preparations (Hu778: ToxCast plates 1 and 2; Hu776: ToxCast plates 3 and 4). Each preparation of human hepatocyte cultures was treated with respective vehicle control, medium only control, set of six positive controls/reference chemicals for the five hepatic receptor pathways, and a subset of eight of the ToxCast chemicals (indoxacarb, pyrithiobac-sodium, norflurazon, cyhalofop-butyl, methomyl, thiram, acetochlor, and propiconazole). These replicate data, coupled with internal replicates designed within the blinded ToxCast chemical library, provided additional data to evaluate interindividual differences between hepatocyte preparations and their potential impact on chemical profiles.Cell morphology and integrity were evaluated using phase-contrast microscopy as an indicator of hepatocyte cell health (Tyson & Green, 1987). Cultures for each treatment group (i.e., media, vehicle [0.2% DMSO], positive control inducers [multiple concentrations], and the ToxCast chemicals [multiple concentrations]) were observed and cell morphology was assessed relative to vehicle control cultures at each harvest time point (0, 6, 24, or 48 h). […] Images were evaluated at the conclusion of the study to assess changes in cell integrity and account for the effects of chemical exposure on uncharacteristic changes in concentration-dependent gene expression profiles. The results from these determinations of apparent cytotoxicity were annotated (yes/no) alongside the corresponding qNPA data for reference.At the conclusion of each treatment period, hepatocyte cultures (96-well) were washed with 1 volume of HBSS, lysed by addition of 25 ul ArrayPlate lysis buffer (HTG, Tucson, AZ), and 70 ul/well of Denaturation Oil, denatured by incubation at 95C for 10 min, and frozen at approximately -70C until analysis by nuclease protection assay (qNPA) (Roberts et al., 2007). For qNPA analysis, cell lysates were thawed at 50C for approximately 30 min, qNPA probes were added, and samples were incubated at 95C for 10 min to begin the detection process by denaturing the target RNA, dissociating the duplexes and secondary structure hybridization. At the conclusion of the hybridization period, S1 nuclease reagent was added to each sample to digest all nonprotected nucleotides at 50C for 60-90 min. […]

| SMILES | outcome |
| --- | --- |
| CN(C)NC(=O)CCC(=O)O | inactive |
| CC(C)[C@H](C(=O)O[C@H](C#N)c1cccc(Oc2ccccc2)c1)c1ccc(Cl)cc1 | inactive |
| CN(C)C(=O)Nc1cccc(C(F)(F)F)c1 | inactive |
| Nc1nc(N)nc(NC2CC2)n1 | inactive |
| O=c1ccc(=O)[nH][nH]1 | inactive |
| CCCOc1nn(C(=O)NS(=O)(=O)c2ccccc2C(=O)OC)c(=O)n1C | inactive |
| CCOP(=S)(OCC)SCCSCC | inactive |
| CNC(=O)ON=C(SC)C(=O)N(C)C | inactive |
| COc1cc(OC)nc(Sc2cccc(Cl)c2C(=O)O)n1 | inactive |
| CCc1cnc(C2=NC(C)(C(C)C)C(=O)N2)c(C(=O)O)c1 (centres undefined) | inactive |
| CCc1cccc(CC)c1N(COC)C(=O)CCl | inactive |
| CCNc1nc(Cl)nc(NC(C)(C)C#N)n1 | inactive |
| COc1ccc(C(=CC(=O)N2CCOCC2)c2ccc(Cl)cc2)cc1OC | inactive |
| Cc1nn(-c2cc(NS(C)(=O)=O)c(Cl)cc2Cl)c(=O)n1C(F)F | inactive |
| CCOP(=S)(OCC)Oc1ccc2c(C)c(Cl)c(=O)oc2c1 | inactive |
| CCOP(=O)(SC(C)CC)N1CCSC1=O (centres undefined) | inactive |
| CC(C)=CC1C(C(=O)OCN2C(=O)C3=C(CCCC3)C2=O)C1(C)C (centres undefined) | inactive |
| COP(=O)(OC)C(O)C(Cl)(Cl)Cl (centres undefined) | inactive |
| CCOP(=S)(OCC)OC(Cl)C(Cl)(Cl)Cl (centres undefined) | inactive |
| C=C(C)[C@H]1Cc2c(ccc3c2O[C@@H]2COc4cc(OC)c(OC)cc4[C@@H]2C3=O)O1 | inactive |

| SMILES | outcome |
| --- | --- |
| CC(COc1ccc(Oc2ccccc2)cc1)Oc1ccccn1 (centres undefined) | inactive |
| O=C(O)c1cc(Oc2ccc(C(F)(F)F)cc2Cl)ccc1[N+](=O)[O-] | inactive |
| CC1(C(=O)Nc2ccc(O)c(Cl)c2Cl)CCCCC1 | inactive |
| CCCSP(=O)(OCC)Oc1ccc(Br)cc1Cl (centres undefined) | inactive |
| CCCCSP(=O)(SCCCC)SCCCC | inactive |
| CNC(=O)ON=C(C)SC | inactive |
| C#CCC1=C(C)C(OC(=O)C2C(C=C(C)C)C2(C)C)CC1=O (centres undefined) | inactive |
| CCOC(=O)CC(SP(=O)(OC)OC)C(=O)OCC (centres undefined) | inactive |
| COP(=O)(NC(C)=O)SC (centres undefined) | inactive |
| CCOC(=O)COc1cc(-c2nn(C)c(OC(F)F)c2Cl)c(F)cc1Cl | inactive |
| CN1COCN(Cc2cnc(Cl)s2)C1=N[N+](=O)[O-] | inactive |
| S=C1NCCN1 | inactive |
| CC(C1CC1)C(O)(Cn1cncn1)c1ccc(Cl)cc1 (centres undefined) | inactive |
| CNC(=O)Oc1cccc2c1OC(C)(C)O2 | inactive |
| CCOP(=O)(OCC)Oc1cc(C)nc(C(C)C)n1 | inactive |
| COc1cccc(C(=O)NN(C(=O)c2cc(C)cc(C)c2)C(C)(C)C)c1C | inactive |
| CSC1=N[C@@](C)(c2ccccc2)C(=O)N1Nc1ccccc1 | inactive |
| CC(=NC#N)N(C)Cc1ccc(Cl)nc1 | inactive |
| CN(C)[C@@H]1C(=O)C(C(N)=O)=C(O)[C@@]2(O)C(=O)C3=C(O)c4c(O)cccc4[C@@](C)(O)[C@H]3[C@H](O)[C@@H]12 | inactive |

From PubChem BioAssay (EPA / NIEHS)
